In the supplement of paper PMC13380429:

Test system: Vero E6 infected with SARS-CoV-2
Assay: inhibition of SARS-CoV-2 cytopathic effect; higher = more antiviral protection, active = above 15
Settings: 48 h

Measured: inhibition of SARS-CoV-2 cytopathic effect

CN(C(=O)CCCOc1ccc2[nH]c(=O)ccc2c1)C1CCCCC1 [cilostamide]
inactive: 1 nM 0.62% | 8.33 nM 1.01% | 100 nM -0.1% | 833.33 nM 0.52% | 10000 nM -0.25%

O=Cc1cn(Cc2ccc(Cl)cc2)c2ccccc12 [oncrasin-1]
inactive: 1 nM 1.13% | 8.33 nM -1.86% | 100 nM 2.77% | 833.33 nM 2.11% | 10000 nM 2.76%

CC(C)(c1ccc(O)cc1)c1ccc(O)cc1 [bisphenol-A]
inactive: 1 nM 3.73% | 8.33 nM 8.2% | 100 nM 2.75% | 833.33 nM 1.31% | 10000 nM 4%

COc1cc2c(cc1OC)[C@H](C)NCC2 [Isoquinoline,-6,7-dimethoxy-1-methyl-1,2,3,4-tetrahydro,]
inactive: 1 nM -4.15% | 8.33 nM -1.29% | 100 nM -0.88% | 833.33 nM -1.82% | 10000 nM -2.99%

O=C(OC(C(F)(F)F)C(F)(F)F)N1CCN(Cc2cccc(Oc3ccccc3)c2)CC1
inactive: 1 nM 3.59% | 8.33 nM 4.7% | 100 nM 3.33% | 833.33 nM 3.51% | 10000 nM 2.77%

O=C(O)c1nc(=O)[nH]c(=O)[nH]1 [oxonic-acid]
inactive: 1 nM -6.02% | 8.33 nM -2.79% | 100 nM 1.25% | 833.33 nM 0.64% | 10000 nM -0.52%

CCOC(=O)c1ccc(OC(=O)CCCCCNC(=N)N)cc1 [gabexate]
inactive: 1 nM -0.03% | 8.33 nM -1.96% | 100 nM 1.38% | 833.33 nM 3.6% | 10000 nM 3.31%

CC(C)(C)c1ccc(CN2CCN(C(c3ccccc3)c3ccc(Cl)cc3)CC2)cc1 (stereo not given) [buclizine]
inactive: 1 nM -1.54% | 8.33 nM -0.87% | 100 nM 0.71% | 833.33 nM 0.45% | 10000 nM 2.38%

C[C@@H](O)[C@@H]1NC(=O)[C@H](CCCCN)NC(=O)[C@@H](Cc2c[nH]c3ccccc23)NC(=O)[C@H](Cc2ccccc2)NC(=O)[C@@H](NC(=O)[C@H](N)Cc2ccccc2)CSSC[C@@H](C(=O)N[C@H](CO)[C@@H](C)O)NC1=O [octreotide]
inactive: 1 nM 2.23% | 8.33 nM -0.63% | 100 nM -1.24% | 833.33 nM 3.26% | 10000 nM -1.58%

CCCN(CCC)CCc1cccc2c1CC(=O)N2 [ropinirole]
inactive: 1 nM 0.18% | 8.33 nM -0.55% | 100 nM -1.05% | 833.33 nM 2.2% | 10000 nM -0.98%

CC(=O)N[C@H]1[C@H]([C@H](O)[C@H](O)CO)OC(C(=O)O)=C[C@@H]1NC(=N)N [zanamivir]
inactive: 1 nM 0.39% | 8.33 nM 0.16% | 100 nM -0.26% | 833.33 nM 2.6% | 10000 nM 2.28%

O=C(O)/C=C/c1ccc(O)c(O)c1 [caffeic-acid]
inactive: 1 nM 2.05% | 8.33 nM -0.05% | 100 nM 0.87% | 833.33 nM -0.22% | 10000 nM -4.36%

CCC(NC(C)C)C(O)c1ccc(O)c2[nH]c(=O)ccc12 (stereo not given) [procaterol]
inactive: 1 nM -1.54% | 8.33 nM 0.18% | 100 nM -2.76% | 833.33 nM -0.33% | 10000 nM -1.47%

CC(C)c1cc(CNc2nc(Nc3cc(C4CC4)[nH]n3)cc(N3CCN(C)CC3)n2)on1
inactive: 1 nM 0.13% | 8.33 nM 1.15% | 100 nM 0.48% | 833.33 nM -4.78% | 10000 nM -15%

O=C(Nc1ccc(C(F)(F)F)cn1)N1CCN(c2ncccc2C(F)(F)F)CC1
inactive: 1 nM -2.83% | 8.33 nM 0.93% | 100 nM 1.25% | 833.33 nM 1.49% | 10000 nM -0.71%

CC1(C)C(=O)NC2=C1C(=O)C(=O)c1ccccc12
inactive: 1 nM 0.25% | 8.33 nM -0.49% | 100 nM -0.78% | 833.33 nM 1.58% | 10000 nM -10.5%

O[C@@H](COc1cccc2ncccc12)CN1CCN([C@@H]2c3ccccc3[C@@H]3[C@H](c4ccccc42)C3(F)F)CC1 [zosuquidar]
inactive: 1 nM -0.36% | 8.33 nM 1.65% | 100 nM 0.11% | 833.33 nM 0.85% | 10000 nM -3.28%

OC(c1ccccc1)(c1ccccc1)C12CC[N+](CCOCc3ccccc3)(CC1)CC2 [umeclidinium]
inactive: 1 nM -0.48% | 8.33 nM 1.77% | 100 nM 0.73% | 833.33 nM 1.46% | 10000 nM 1.64%
